# A selection: hits, their analogues and other compounds. The true share with any hit is near 2.1%.
# PLCg1 inh: PLC-gamma1 (human) inhibition, primary screen | P19174 | purified PLC-gamma1, fluorogenic substrate, fluorescence | inhibition, % at 12.2 µM | 370,000 tested, 0.84% active
# ADAM17 inh: inhibitors of human ADAM17 | 370,000 tested, 0.83% active | recombinant ADAM17, EDANS/DABCYL FRET peptide cleavage | inhibition, % at 6.95 µM;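 active = inhibition above the mean of compounds lying between control limits plus 3 SD, set per campaign, cut at about 8.5% in these data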
# ADAM10 inh: inhibits human ADAM10. O14672. recombinant ADAM10, EDANS/DABCYL FRET peptide cleavage, 3 h. inhibition, % at 7 µM. 370,000 tested, 0.62% active. AID 720582;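 active = inhibition above a per-campaign cutoff equal to the mean of compounds falling between control-based bounds plus 3 SD, cut at about 20% in these data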
# Rce1 inhib: yeast Ras-converting enzyme inhibition; Q03530; yeast membranes, quenched prenylated peptide cleavage fluorescence; calls only; 290,000 tested, 0.27% active; AID 2563;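 active = fall in fluorescence gain of 50% or more versus controls, with final raw signal at or below 3038400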
# PLC-beta3 inh: PLC-beta3 (human) inhibition, primary screen; 370,000 tested, 0.18% active; Purified PLC-beta3, fluorogenic substrate, fluorescence; AID 720704; inhibition, % at 12.2 µM; Q01970; in the data active = inhibition above about 11%
# PLCgamma1 ctr: counter-screen for PLC-beta3 inhibitors: inhibitors of human PLC-gamma1. shares compounds with PLCg1 inh. purified PLC-gamma1, fluorogenic substrate, fluorescence. inhibition, % at 12.3 µM. 3,300 tested, 3.1% active
# PLCbeta3 conf: human PLC-beta3 inhibition, confirmation. shares compounds with PLCg1 inh. 3,300 tested, 1% active. inhibition, % at 12.3 µM. AID 743261. purified PLC-beta3, fluorogenic substrate fluorescence; in the data active = inhibition above about 11%
# Numbers stand for hits; – = inactive; · = no result shown. Cut-off read from the data, not from the text of the source, unless noted: active = inhibition above about 9.5%; inactive = the rest.
SMILES,PLCg1 inh,ADAM17 inh,ADAM10 inh,Rce1 inhib,PLC-beta3 inh,PLCgamma1 ctr,PLCbeta3 conf
C[N+](C)(C)CCOC(N)=O,11,–,–,·,–,–,–
Oc1ccc(Cl)cc1-c1cc(-c2ccccc2Cl)[nH]n1,–,–,–,–,–,·,·
Cn1c(Cc2ccccc2)nnc1SCC(=O)c1cccs1,–,–,–,–,–,·,·
Cc1cc(S(=O)(=O)N2CCCC(N(C)CCc3ccccn3)C2)c(C)s1 (stereo unspecified),–,–,–,·,–,·,·
CCOC(=O)C1(CCCc2ccccc2)CCN(C(=O)C(C)n2cncn2)CC1 (stereo unspecified),9.5,–,–,–,–,–,–
O=[N+]([O-])c1cc(Cl)c(Cl)c(Cl)c1Cl,–,–,–,·,–,·,·
CCCn1nc(C(=O)NCC(C)(C)N2CCOCC2)c2ccccc2c1=O,9.7,–,–,–,–,–,–
CC(=O)Nc1ccc(-c2ccnc3c2CC(C)(C(=O)NC(C)C)O3)cc1 (stereo unspecified),12,–,–,·,–,–,–
Cc1ccccc1-c1cnc(C(O)c2ccc(C(C)(C)C)cc2)[nH]1 (stereo unspecified),–,–,–,·,–,·,·
CC12CCC(=O)N1C(C(=O)Nc1cc(S(=O)(=O)N3CCCCCC3)ccc1OCC(F)(F)F)CS2 (stereo unspecified),11.3,–,–,–,–,–,–
Cc1ccc(C(=O)c2c3ccc(C(F)(F)F)cc3[n+]([O-])n2CCC(N)=O)cc1,–,–,–,–,–,·,·
CCOC(=O)N/N=C/c1cn(CCCOc2ccc(C)cc2)c2ccccc12,–,–,–,–,–,·,·
COc1ccc(S(=O)(=O)N2CCCCCC2)cc1C(=O)N(C)CC(=O)Nc1ccccc1Cl,–,–,–,–,–,·,·
Cc1cccc(C)c1-n1ncc(C(=O)NC2CCCC2)c1C1CCNCC1,15,–,–,–,–,–,–
COc1cc(C(C(=O)NC2CCCCC2)N(Cc2cccs2)C(=O)Cc2c[nH]c3ccccc23)cc(OC)c1OC (stereo unspecified),–,–,–,–,–,·,·
CCCN1CCN(CCCNC(=O)C(CC)n2nc(C)c3sc4ccccc4c3c2=O)CC1 (stereo unspecified),–,–,–,–,–,·,·
COc1ccc(S(=O)(=O)N2CCCCCC2)cc1C(=O)N(C)CC(=O)Nc1c(Cl)cccc1Cl,9.7,–,–,–,–,–,–
COc1ccc(NS(=O)(=O)c2cccc(C(=O)NNC(=O)c3ccc(NC(C)=O)cc3)c2)cc1,–,–,–,–,–,·,·
CNc1ncc(C(=O)C(C)(C)C)s1,11,–,–,–,–,–,–
CC(C)Oc1ccc(CNC(=S)Nc2ccccc2)cc1Cl,–,–,–,–,–,·,·
CCC(C(=O)NCCCN1CCN(C)CC1)n1nc(C)c2sc3ccccc3c2c1=O (stereo unspecified),9.6,–,–,–,–,–,–
O=C(O)c1ccccc1NS(=O)(=O)c1ccc(N/N=C/c2cccc(O)c2O)c([N+](=O)[O-])c1,9.6,–,–,·,–,–,–
CC(C)=CC(=O)NCC1CCN(C(=O)C(=O)c2cc3ccccc3o2)CC1,–,–,–,·,–,·,·
CCn1cc(C(=O)N[C@@H](CC(C)C)C(=O)NCCCn2ccnc2)c(=O)c2cc3c(cc21)OCO3,–,–,–,–,–,·,·
CCOC(=O)c1c2c(n(Cc3ccccc3)c1C)C(=O)C(=O)c1ccccc1-2,17.1,–,–,·,–,36.1,10.7
SMILES,PLCg1 inh,ADAM17 inh,ADAM10 inh,Rce1 inhib,PLC-beta3 inh,PLCgamma1 ctr,PLCbeta3 conf
COc1cc2c(c(O)c1OC)C(=O)C(OC)CCC2 (stereo unspecified),–,–,–,–,12,–,–
N#Cc1ccccc1OCC(=O)NNC(=O)CCC1CCCC1,11.7,–,–,·,–,–,–
O=C(CCS(=O)(=O)c1cccs1)Nc1ccc(C(=O)NCc2ccc(F)cc2)cc1,9.6,–,–,–,–,–,–
COc1cccc(-c2noc(C3CCCN(S(=O)(=O)c4cccc(Cl)c4C)C3)n2)c1 (stereo unspecified),12,–,–,–,–,–,–
CCOc1ccc(NC(=O)CN(C)C(=O)CCCOc2ccc(Cl)c(C)c2)cc1OCC,9.6,–,–,–,–,–,–
COC(=O)[C@]12C[C@H](CC(=O)NCc3ccc(OC)c(OC)c3)C(=O)N(Cc3ccc4c(c3)OCO4)C1=C[C@H](C(C)C)O[C@@H]2C1CC1,–,–,–,·,–,·,·
CCNC(=O)COC(=O)COc1ccc(Cl)cc1C,–,–,–,–,–,·,·
Cc1ccc(NC(=O)CCNS(=O)(=O)c2cccc3nonc23)cc1,–,–,–,–,–,·,·
CN(c1ccccc1C(=O)Nc1cccc([N+](=O)[O-])c1)S(C)(=O)=O,9.9,–,–,–,–,–,–
CCN(Cc1ccccc1)S(=O)(=O)c1ccc(C(=O)N(CCCN(C)C)c2nc3cc4c(cc3s2)OCO4)cc1,–,–,–,–,–,·,·
Cn1cc(CN2CCC(C(=O)NC(c3ccc(-c4ccccc4)cc3)c3cnccn3)CC2)c2ccccc21 (stereo unspecified),12,–,–,·,–,–,–
CC[C@]1(C(=O)OC)[C@H]2C(=O)N(C)C(=O)[C@H]2[C@H]2CN=C(SCc3ccc(OC)cc3)N21,–,–,–,·,–,·,·
O=C(Nc1ccc(N=Nc2ccccc2)cc1)c1cccc(Cl)c1,11.5,–,–,–,–,–,–
CC12CC3CC(C)(C1)CC(C(=O)Nc1nncs1)(C3)C2,–,–,–,–,–,·,·
CCCc1cc(=O)[nH]c(SCC(=O)Nc2cc(S(=O)(=O)N3CCCCC3)ccc2C)n1,–,–,–,·,–,·,·
Cc1cc(NC(=O)c2ccccc2)n(-c2nc3ccccc3[nH]2)n1,–,–,–,–,–,·,·
CCC(=O)Nc1ccc2ccccc2c1,–,–,–,–,–,·,·
Cc1ccccc1-c1noc(CCC(=O)NCCc2ccccc2)n1,10.3,–,–,–,–,–,–
O=C(Nc1cccc(S(=O)(=O)c2cccc(NC(=O)c3ccco3)c2)c1)c1ccco1,15,–,–,–,–,–,–
NS(=O)(=O)c1cccc(NC(=O)c2cc3ccccc3o2)c1,11,–,–,·,–,–,–
O=C(NCCc1cccs1)Nc1nnc([C@H]2C[C@H](O)[C@@H](CO)O2)s1,11.0,–,–,·,–,–,–
S=C1Nc2ccccc2CS1,–,–,–,·,–,·,·
CCOC(=O)c1ccc(NC(=O)c2nc[nH]c2C(=O)NC2CCN(C(=O)OC(C)(C)C)CC2)cc1,11,–,–,–,–,–,–
O=C(O)Cc1sc(Nc2cccc3ccccc23)nc1-c1ccc(Cl)cc1,–,–,–,–,–,·,·
